Assay results reported in PubChem BioAssay AID1852 (Sanford-Burnham Center for Chemical Genomics, 2009).
Out of some 2,500 compounds screened, about 1,100 (44%) were called active.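 The calls were made as follows: active = inhibition above 50% at 4 µM in the single-point screen; inactive = inhibition of 50% or less.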 So high a share suggests a set chosen from earlier hits. This is one part of the list.

Assay: TNF-a-driven NF-kB reporter inhibitors, primary screen, selectivity assay for NOD1/NOD2 signaling inhibitor project, cell-based, HEK293T NF-kB-Luc, luminescence (AID 1852)
Settings: TNF-a induced, 14 h, at 4 µM, stronger effect = higher value

inhibition, inactive:
Cc1cccc(NC(=O)C2CCN(S(=O)(=O)c3ccc4c(c3)NC(=O)CO4)CC2)c1 11.7%, O=C(Nc1ccc(Cl)cn1)c1ccc(Br)c(S(=O)(=O)N2CCCCC2)c1 39.5%, O=C(Nc1ccc(CN2CCOCC2)cc1)c1ccc(-c2ccc(Cl)cc2Cl)o1 44.2%, CC(=O)Nc1ccc(S(=O)(=O)NCc2nc(-c3ccccc3C)no2)cc1 -15.1%, CC(=O)c1ccc(N2CCN(C(=S)Nc3ccc(Oc4ccccc4)cc3)CC2)cc1 41.5%, COc1ccc(C)cc1NC(=O)CN(C)S(=O)(=O)c1ccc2c(c1)c(=O)n(C)c(=O)n2C 19.7%, O=C(Nc1ccc(S(=O)(=O)N2CCOCC2)cc1)c1cc(-c2cc(Cl)ccc2O)n[nH]1 -2.1%, Cc1nc(SCCC(=O)O)c2cc(-c3ccccc3)sc2n1 48.4%, O=C(Nc1ccc([N+](=O)[O-])cc1)Nc1ccc(Cl)cc1F 12.9%, O=C(CN1CCc2cc3c(cc2C1)OCCCO3)Nc1c(F)cccc1F -3.8%, COc1cccc(-n2nc(C#N)c(Cl)cc2=O)c1 45.7%, Cc1nc2ccc(NS(=O)(=O)c3ccc(F)c(C)c3)cc2[nH]1 42.8%, CCc1ccn2cc(-c3ccc4c(c3)OCO4)nc2c1 23%, COC(=O)C1=C(C)N(c2ccc(F)cc2)/C(=C/c2ccc(O)cc2)C1=O -3%, Cc1cc(C)nc(Sc2ccc([N+](=O)[O-])cc2[N+](=O)[O-])n1 -34.5%, Cc1ccc(S(=O)(=O)c2ccc([N+](=O)[O-])cn2)cc1 38.5%, Cc1ccc(C(=O)O/N=C(\N)c2ccccn2)c(Cl)c1 -56.4%, CCc1ccc(S(=O)(=O)/N=C2\C=C(Nc3ccc(C(=O)O)cc3)C(=O)c3ccccc32)cc1 49.3%, C/C(=N\NC(=O)c1ccc(Cl)cc1)c1ccc(Br)s1 9.8%, Cc1cc(C)cc(OCC(=O)Nc2nc3ccc([N+](=O)[O-])cc3s2)c1 13.3%, COc1cccc(NC(=O)CN(C)CC(=O)Nc2ccc(C)c([N+](=O)[O-])c2)c1 42.8%, CC(C)(C)c1ccc(-c2noc(CCC(=O)NCc3ccco3)n2)cc1 44.3%, C/C(=N\NC(=O)c1cc(Br)ccc1O)c1ccccn1 25.1%, CN(C(=O)/C=C/c1ccc([N+](=O)[O-])s1)c1ccccc1 37.1%, O=C(C(Cl)Cl)N1c2ccccc2OCC1c1ccccc1 (stereo not drawn) 37.8%, COc1cc2ncnc(NCc3ccc(C)cc3)c2cc1OC 0.3%, O=C(Cc1ccc(Cl)cc1)Nc1ncc([N+](=O)[O-])s1 16.3%, O=C1/C(=C\c2cccc([N+](=O)[O-])c2O)SC(=S)N1Cc1ccccc1 14.2%, Clc1c(Cl)c(Cl)c2n[nH]nc2c1Cl 26.8%

inhibition, active:
O=C(Nc1ccccc1C(=O)O)c1cc(S(=O)(=O)N2CCCCC2)c(Cl)cc1Cl 61%, Nc1ccc(Oc2cccc(Oc3ccc(N)cc3)c2)cc1 54.8%, CC(=O)c1ccc(Sc2nnnn2-c2ccccc2)c([N+](=O)[O-])c1 61.3%, CCOc1ccc(S(=O)(=O)Nc2cc(SCC(=O)O)c(O)c3ccccc23)cc1 92.5%, Oc1[nH]c2ccccc2c1N=NC(=S)N1CCOCC1 94.8%, COc1ccc(CC(=O)Nc2cccc(-c3nnc(-c4ccc(C)cc4)o3)c2)cc1OC 77.2%, O=C(CSc1cccc2cccnc12)Nc1ccc(S(=O)(=O)N2CCOCC2)cc1 104%, Cc1ccc(-n2ncc(Br)c(Br)c2=O)cc1 105%, O=C(Oc1c(-c2ccccc2)c(=O)n2c3c(cccc13)CC2)c1ccc(Cl)cc1 90.1%, N#C/C(=C(/O)COC(=O)CSc1ccc2ccccc2c1)c1nc2ccccc2[nH]1 90.4%, C=CS(=O)(=O)c1ccc(Oc2ccc(S(=O)(=O)C=C)cc2)cc1 103%, Cc1cccc(Sc2c(C=O)c3ccccc3n2C)c1 60.5%, CCC(=O)N1CCN(c2ccc(NC(=O)c3cc4ccccc4o3)cc2Cl)CC1 101%, O=c1cc(C(F)(F)F)[nH]c2ccc(OC(F)(F)F)cc12 78.8%, COc1cc(C(=O)N/N=C(\c2ccccc2)c2ccccn2)cc(OC)c1OC 64%, Cc1ccc(-c2csc(=Nc3cccnc3)n2CCCn2ccnc2)cc1C 94.3%, O=C(N/N=C/c1ccc([N+](=O)[O-])s1)c1ccccc1Br 50.8%, c1ccc(CN2CCN(c3ncnc4c3[nH]c3ccccc34)CC2)cc1 73.4%, Cc1ccc(S(=O)(=O)Nc2ccc(O)c3ccccc23)c(C)c1 92.3%, COc1cccc(C(=O)Nc2nc(-c3ccccc3)c(-c3ccccc3)o2)c1 81.3%, Cc1ccccc1-c1cc(C(=O)Nc2sc(C(=O)OC(C)C)c(C)c2C#N)c2ccccc2n1 94.3%, COc1ccc(-c2cn[nH]c2-c2ccc(O)cc2O)cc1 51%, COc1ccc(-c2cc(=O)oc3c(C)c(O)ccc23)cc1 91.8%, COc1cccc(Nc2nc(NCCO)c3ccccc3n2)c1 69.6%, CCOC(=O)c1sc(NC(=O)c2cc(-c3ccccc3)nc3ccccc23)c(C#N)c1C 80.3%, Cc1sc2ncnc(N3CCC(C(=O)N(C)CC(=O)Nc4ccccc4Cl)CC3)c2c1C 50.3%, O=C(/C(=C\c1ccccc1)c1nc2ccccc2[nH]1)c1ccc(Cl)cc1 94.9%, CCOC(=O)c1sc(N2C(=O)C(O)=C(C(=O)c3ccco3)C2c2ccco2)nc1C (stereo not drawn) 76.1%, O=C(Nc1nc(-c2ccccc2)cs1)c1ccccc1NS(=O)(=O)c1ccc(F)cc1 91.5%, Cc1ccc(-c2csc3ncnc(Sc4nnc(CN5CCCCCC5=O)o4)c23)cc1 93.2%, O=C(Nc1ccc(N2CCN(C(=O)c3ccco3)CC2)c(Cl)c1)c1cc2ccccc2o1 99.1%, COc1ccc(NC(=O)/C(Cl)=C(/Cl)S(=O)(=O)Cc2ccc(C)cc2)cn1 108%, CCc1ccc(C(=O)Nc2nc3ccccc3[nH]2)cc1 103%, Cc1cccc(Cc2cnc(N3C(=N)SC(C)C3=O)s2)c1 (stereo not drawn) 100%
